# Measurements: PubChem BioAssay (EPA / NIEHS)
# Results filed as inconclusive are left out. Calls of active or inactive are those of the source. How the source made its calls: active means hit-call score of the fitted dose curve at least 0.9, where 1 is the maximum; inconclusive means response in the unintended direction; inactive means score below 0.9.
# Assay: TOX21_p53_BLA_p3_viability: Viability Assessment in the Tox21 HCT-116 p53 Agonism Beta-lactamase Assay, Phase 3 (AID 2283593);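 further: cells exposed to compound for 16 h before reading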
# Outline: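 HCT-116 cells (4000/well) rested 5 h at 37C, then got DMSO compounds by pin tool (217-fold dilution) for 16 h at 37C, 5% CO2. After the bla read, CellTiter-Glo was added and luminescence read at 30 min, room temperature.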
Compound,outcome,AC50
O=C(OCC1(COC(=O)c2cccnc2)CCCC(COC(=O)c2cccnc2)(COC(=O)c2cccnc2)C1O)c1cccnc1,inactive,–
Oc1cc2c(cc1O)[C@H]1c3ccc(O)c(O)c3OC[C@@]1(O)C2,inactive,–
COC(=O)[C@H]1[C@H]2C[C@@H]3c4[nH]c5cc(OC)ccc5c4CCN3C[C@H]2C[C@H](OC)[C@@H]1OC,inactive,–
CCCCCCc1ccc(-c2ccc(C#N)cc2)cc1,inactive,–
CN(C)CCOC1=Cc2ccccc2Sc2ccc(Cl)cc21,inactive,–
CC(=O)CCCCn1c(=O)c2c(ncn2C)n(C)c1=O,inactive,–
O=[N+]([O-])c1ccc(F)cc1F,inactive,–
O=c1[nH]ncc2ccccc12,inactive,–
NC(Cc1ccc(Cl)cc1)C(=O)O (centres undefined),inactive,–
CC[N+]1(CC)CCC(=C(c2ccccc2)c2ccccc2)C1C (centres undefined),inactive,–
Cc1ccc(C(=O)O)cc1,inactive,–
COCCCOc1cc(C[C@@H](C[C@H](N)[C@@H](O)C[C@H](C(=O)NCC(C)(C)C(N)=O)C(C)C)C(C)C)ccc1OC,inactive,–
CC(O)[C@@H]1NC(=O)[C@H](CCCCN)NC(=O)[C@@H](Cc2c[nH]c3ccccc23)NC(=O)[C@H](Cc2ccccc2)NC(=O)[C@@H](NC(=O)[C@H](N)Cc2ccccc2)CSSC[C@@H](C(=O)N[C@H](CO)[C@@H](C)O)NC1=O (some centres undefined),inactive,–
C[C@H]1O[C@@H](O[C@H]2CC[C@@]3(C)[C@H](CC[C@@H]4[C@@H]3C[C@@H](O)[C@]3(C)[C@@H](C5=CC(=O)OC5)CC[C@]43O)C2)C[C@H](O)[C@@H]1O[C@H]1C[C@H](O)[C@H](O[C@H]2C[C@H](O)[C@H](O[C@@H]3O[C@H](CO)[C@@H](O)[C@H](O)[C@H]3O)[C@@H](C)O2)[C@@H](C)O1,–,296 nM (active)
